Results as given in PubChem BioAssay AID743261 (The Scripps Research Institute Molecular Screening Center, 2014).
Out of some 3,300 compounds screened, about 35 (1%) were called active. A selection follows. Values without a mark were called inactive. No stated cut-off is given here; in the data, active means inhibition above about 11%; inactive means the rest.

Molecular target: 1-phosphatidylinositol 4,5-bisphosphate phosphodiesterase beta-3 (Homo sapiens) (UniProt Q01970)
Assay: retest of human PLCB3 enzyme blockers – biochemical, fluorescence, purified enzyme, confirmation (AID 743261)
Conditions: purified PLC-beta3, fluorogenic substrate fluorescence; at 12.3 µM; stronger effect = higher value

Sequence of 1-phosphatidylinositol 4,5-bisphosphate phosphodiesterase beta-3 (Homo sapiens) (Q01970 whole entry, looked up): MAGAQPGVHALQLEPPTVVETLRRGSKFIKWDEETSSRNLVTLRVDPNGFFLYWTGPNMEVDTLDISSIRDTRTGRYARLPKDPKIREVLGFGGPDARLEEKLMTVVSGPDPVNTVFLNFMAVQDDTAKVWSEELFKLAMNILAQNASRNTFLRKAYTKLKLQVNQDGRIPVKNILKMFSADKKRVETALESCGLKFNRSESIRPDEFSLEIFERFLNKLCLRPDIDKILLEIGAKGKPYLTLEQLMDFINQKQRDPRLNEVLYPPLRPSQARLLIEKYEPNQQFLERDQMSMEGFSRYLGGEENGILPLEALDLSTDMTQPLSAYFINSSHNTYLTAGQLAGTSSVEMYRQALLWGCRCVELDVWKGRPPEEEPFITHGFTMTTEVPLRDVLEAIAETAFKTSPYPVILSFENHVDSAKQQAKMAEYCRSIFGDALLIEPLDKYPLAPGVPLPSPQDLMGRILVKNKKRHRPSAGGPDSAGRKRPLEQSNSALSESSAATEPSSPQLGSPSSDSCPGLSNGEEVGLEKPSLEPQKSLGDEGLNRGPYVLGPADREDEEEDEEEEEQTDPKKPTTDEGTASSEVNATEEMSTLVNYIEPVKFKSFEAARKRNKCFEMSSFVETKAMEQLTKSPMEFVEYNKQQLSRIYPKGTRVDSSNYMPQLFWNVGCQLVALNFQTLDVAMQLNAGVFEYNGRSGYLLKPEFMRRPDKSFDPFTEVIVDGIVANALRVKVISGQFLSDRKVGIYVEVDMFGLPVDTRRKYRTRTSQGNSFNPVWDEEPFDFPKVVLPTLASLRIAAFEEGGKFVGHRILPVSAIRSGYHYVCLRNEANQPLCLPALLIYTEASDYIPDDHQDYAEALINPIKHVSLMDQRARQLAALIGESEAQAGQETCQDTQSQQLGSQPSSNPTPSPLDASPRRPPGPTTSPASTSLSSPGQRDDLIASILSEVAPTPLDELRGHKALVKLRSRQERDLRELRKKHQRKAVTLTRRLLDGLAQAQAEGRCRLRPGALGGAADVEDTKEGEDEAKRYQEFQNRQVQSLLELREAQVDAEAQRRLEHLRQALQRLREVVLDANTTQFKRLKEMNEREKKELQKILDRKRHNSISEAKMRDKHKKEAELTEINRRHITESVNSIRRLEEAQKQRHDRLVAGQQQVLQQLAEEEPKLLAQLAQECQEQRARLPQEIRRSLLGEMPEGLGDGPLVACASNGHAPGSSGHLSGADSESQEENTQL

| SMILES | inhibition |
| --- | --- |
| Cc1cccc([C@@H]2[C@@H]3C(=O)N(Cc4ccccc4)C(=O)[C@@H]3[C@]3(Cc4ccc(Cl)cc4)C(=O)N(c4cccc(Cl)c4)C(=O)N23)c1 | 5.38% |
| NC1=CC(=O)C(=O)c2cccnc21 | -2.06% |
| CCCCn1c(SCC(=O)N2CCCC2=O)nc2cc(S(N)(=O)=O)ccc21 | 0.23% |
| COC(=O)N(C)C[C@@H]1OCc2cnnn2CCCC(=O)N([C@@H](C)CO)C[C@@H]1C | -4.12% |
| C=CCOc1ccc(Cl)cc1CNCCCN1CCOCC1 | 1.5% |
| Cc1ccc(NC(=S)N(Cc2ccco2)C(C)c2cccs2)cc1 (stereo not given) | -0.01% |
| CCc1c(C)n([O-])c2c([n+]1=O)CCCCC2 | -2.11% |
| O=C1NC2(CCCCC2)N=C1c1ccccc1 | -4.41% |
| COc1ccc(NC(=O)c2ccc(OC)cc2)cc1 | -4.41% |
| C[C@H](C(=O)N(C)c1ccccc1)[C@@H](O)c1ccc2ccccc2c1 | -3.71% |
| CCOC(=O)C1CCN(C(=O)c2ccccc2N(C)S(=O)(=O)c2ccccc2)CC1 | 1.21% |
| CN(C(=O)c1cccc(NC(=O)Cc2cccc([N+](=O)[O-])c2)c1)C1CCCCC1 | 2.33% |
| O=C1/C(=C\c2ccsc2)NC(=S)N1c1ccccc1 | -5.74% |
| Cc1nc2ccccc2nc1CC(O)(c1ccccc1)c1ccccc1 | 1.99% |
| O=C(NC12CC3CC(CC(C3)C1)C2)N1CCCC(CO)C1 (stereo not given) | -3.42% |
| CC(C)CCSc1ncnc2c1oc1nc3c(cc12)COC(C)(C)C3 | -2.11% |
| CC1Oc2ccccc2N(Cc2cccnc2)C1=O (stereo not given) | -1.95% |
| Cc1c(C#N)c2ncn(CC#N)c(=O)c2n1-c1ccccc1 | -2.4% |
| O=S(=O)(Nc1ccc(Oc2ncccn2)c(Cl)c1)c1ccc(F)cc1 | -3.4% |
| O=S1(=O)c2ccc(Br)cc2OC[C@H](Cc2ccccc2)N1Cc1cn(Cc2ccccc2)nn1 | 6.58% |
| Cc1nc2ccc(NC(=O)c3cccc(S(=O)(=O)N4CCOCC4)c3)cc2s1 | -9.8% |
| C[C@]12c3[nH]c4ccc(Cl)cc4c3CCN1C(=O)[C@@H](CC(=O)NCCCn1ccnc1)C[C@@H]2C(=O)N1CCOCC1 | -2.45% |
| O=C(C[C@H]1C(=O)N(c2ccc(F)c(F)c2)C[C@@H]1Cc1ccccc1)Nc1ccccc1 | 9.92% |

| SMILES | inhibition |
| --- | --- |
| O=C(C(c1ccccc1)c1ccccc1)N1CCN(CC(O)COc2ccccc2)CC1 (stereo not given) | 3.79% |
| CN(C(=O)c1ccc(NC(=O)Cc2cccc(NC(=O)C3CCN(C(=O)c4ccccc4)CC3)c2)cc1)C1CC1 | -1% |
| COc1cc(OC)nc(S(C)(=O)=O)n1 | -3.28% |
| CC(C)C(NC(=O)C1CCC(C(C)(C)C)CC1)C(=O)NCCCN1CCCCC1 (stereo not given) | 0.28% |
| CC1(C)CC(=O)C=C(NCCN2CCNCC2)C1 | -4.21% |
| Cc1c(C(=O)c2cccc([N+](=O)[O-])c2)c2ccccn2c1CCC#N | 6.14% |
| Nc1nc(NCC(=O)O)nc(N2CCCCCC2)c1[N+](=O)[O-] | 5.2% |
| CN(CC(=O)Nc1ccccc1Cl)C(=O)COc1cccc2c1OC(C)(C)C2 | 0.64% |
| O=C(Nc1cccc([N+](=O)[O-])c1)Nn1cnnc1 | 0.35% |
| O=C(Nc1ccc(Br)cc1)C1CCC(=O)N1Cc1ccccc1Cl (stereo not given) | -0.11% |
| Cc1ccc(C(=O)N2CCN(C(=O)N3CCOCC3)CC2)cc1 | -1.36% |
| Cc1cc(NC(=O)CN2C(=O)NC(CC(C)C)C2=O)no1 (stereo not given) | 0.1% |
| CCOC(=O)Nc1ccc(NC(=O)OCC)cc1 | 4.88% |
| Cc1cccc(C(=O)NCCCN2CCCC2=O)c1 | 2.72% |
| CCOc1ccccc1C1CC(c2cccc(NS(C)(=O)=O)c2)=NN1C(=O)c1ccccc1 (stereo not given) | -3.53% |
| CC(C)Oc1ccc(CC(=O)NNC(=S)Nc2ccc(Br)cc2)cc1 | -6.23% |
| Cc1ccc(N2CC(C(=O)NCCS(=O)(=O)N3CCN(c4ccccc4)CC3)CC2=O)cc1 (stereo not given) | 3.26% |
| CC(=O)C12CC(C)=C(C)CC1CC1C3CCC4=CC(=O)CCC4(C)C3CCC12C (stereo not given) | -2.56% |
| Cc1cc(C)c(NC(=O)CN2CCOCCOCCOCCOCC2)c(C)c1 | 0.38% |
| Cc1cccc(NC(=O)c2ccc3c(=O)n(CC4CCCO4)c(=S)[nH]c3c2)c1 (stereo not given) | 1.92% |
| O=S(=O)(c1ccc(F)cc1)N1CCN(C(=S)NC2CCCC2)CC1 | -3.43% |
| COc1ccc(CCNC(=O)COC(=O)Cc2ccccc2F)cc1 | -2.27% |
| CCC1CCCCN1C(=O)CSc1nc(C)cc(C)n1 (stereo not given) | -1.69% |

| SMILES | inhibition |
| --- | --- |
| O=C(C1CCCO1)N1CCN(C(=S)Nc2cccc(Cl)c2)CC1 (stereo not given) | -2.93% |
| O=C1N[C@@H](c2ccccc2)COC(=O)[C@H](Cc2ccc(F)cc2)C/C=C\C[C@@H]1CC(=O)N(CCO)Cc1ccccc1 | 0.87% |
| CCc1c(Nc2ccccc2C)nc(N)[nH]c1=O | 1.95% |
| Nc1nnc(SCC(=O)OCc2ccc(Cl)c(Cl)c2)s1 | -2.66% |
| COC(=O)C[C@@H]1CC[C@@H]2[C@H](COc3ccc(NC(=O)c4cccc(F)c4)cc3C(=O)N2C)O1 | 2.78% |
| O=C(CSc1ccccc1)Nc1cccc(S(=O)(=O)N2CCOCC2)c1 | 4.18% |
| O=C(NCCCN1CCCCC1)C1CC(=O)N(CCc2ccccc2)C1 (stereo not given) | 1.91% |
| Cc1ccc(S(=O)(=O)N2CCCCC2)cc1NC(=O)CCNC(=O)c1ccccc1 | -5.41% |
| COC(=O)NC1(C(F)(F)F)NC(=O)N(C2CCCCC2)C1=O (stereo not given) | 2.36% |
| Cc1cc(NC(=O)c2ccc(F)cc2)ccc1NC(=O)c1ccco1 | 8.74% |
| CC1(C(=O)NCc2ccccc2)CSCC(=O)N1CCCN1CCOCC1 (stereo not given) | -2.02% |
| Cc1ccc(S(=O)(=O)Cn2nnnc2CN2CCN(Cc3ccc4c(c3)OCO4)CC2)cc1 | 2.26% |
| O=C(c1ccc2c(c1)OCO2)N1CCNc2ccccc2C1 | -2.69% |
| C=CCN(c1ccc(Cl)cc1)S(=O)(=O)c1cccc(C(=O)OCC(=O)N(C)C)c1 | -16% |
| COc1ccc(S(=O)(=O)N2CCC(C(=O)OCC(=O)c3ccccc3)CC2)cc1[N+](=O)[O-] | 0.58% |
| N#C[C@]1(S(=O)(=O)c2ccccc2)C[C@@H]2ON=C(c3cccc(Br)c3)[C@@H]2C1 | 0.44% |
| NC1=NN(c2cccc(C(=O)O)c2)C(=O)C1 | 0.11% |
| FC(F)(F)c1cnc(Oc2ccccc2-c2nnc(-c3ccc(Cl)cc3)o2)c(Cl)c1 | -7.7% |
| CCn1c(/C=C/Nc2ccccc2)[n+](CC)c2ccc(C(=O)OCC(F)(F)F)cc21 | -12.7% |
| COc1ccccc1C(=O)Nc1cccc(C(=O)N2CCOCC2)c1 | -1.43% |
| CC1CCN(S(=O)(=O)c2ccc(S(=O)(=O)NCc3ccco3)cc2)CC1 | -1.58% |
| O=c1c([N+](=O)[O-])cc(C(F)(F)F)cn1Cc1cccc(Cl)c1 | 4.27% |
| Cc1nc(Nc2ccccc2C)c2cnn(C)c2n1 | -0.91% |

| SMILES | inhibition |
| --- | --- |
| Cc1ccccc1C(=O)Nc1ccccc1Sc1ccccc1 | -4.34% |
| O=C(CSc1ncn[nH]1)N/N=C/c1ccc(F)cc1 | 1.52% |
| CCC1S/C(=N/N=C/c2ccco2)NC1=O (stereo not given) | 3.39% |
| COc1ccc([N+](=O)[O-])cc1N(CC(O)Cn1nnc2ccccc21)S(=O)(=O)c1ccc(C)cc1 (stereo not given) | 3.85% |
| Cc1ccc(-n2ncc3c2CC(C)(C)CC3NC(=O)CCc2cnn(C)c2)cc1 (stereo not given) | 0.66% |
| Cc1ccc(C23CC4CC(CC(C(=O)NCC(=O)O)(C4)C2)C3)cc1 | 4.19% |
| CCC[C@H]1CCCC/C=C\CCCC(=O)OCCN1C(=O)OC(C)(C)C | 7.62% |
| CNC(=O)c1ccc(NC(=O)c2cccc(C(F)(F)F)c2)cc1 | -1.78% |
| Cc1cc2nc(SCCN3CCOCC3)[nH]c2cc1C | 0.27% |
| CC(=O)C1=C(O)C(=O)N(c2cccnc2)C1c1ccc([N+](=O)[O-])cc1 (stereo not given) | -1.47% |
| CCOc1ccc(CCNC(=O)COC(=O)CCS(=O)(=O)c2ccc(C)cc2)cc1OCC | -2.58% |
| S=c1[nH]nc(-c2cccnc2)n1/N=C/C(Cl)=C\c1ccccc1 | -5.69% |
| O=C(CCNS(=O)(=O)c1ccc(Br)cc1)NCC1CCCO1 (stereo not given) | 1.04% |
| C=CC1=C(C(=O)O)N2C(=O)[C@@H](NC(=O)/C(=N\OCC(=O)O)c3csc(N)n3)[C@H]2SC1 | 20.5% (active) |
| COc1ccc(C(N)c2csc(NC(=O)Nc3cccc(C(F)(F)F)c3)n2)cc1 (stereo not given) | 3.1% |
| O=C(COc1ccc(Cl)cc1)N1CCN(c2cccc(C(F)(F)F)c2)CC1 | -5.48% |
| O=C1c2ccccc2S(=O)(=O)N1CC(O)Cn1c2ccccc2c2ccccc21 (stereo not given) | -0.97% |
| CN(CC(=O)NC1CCCCC1)S(=O)(=O)c1ccc(Br)s1 | 3.57% |
| O=C(/C=C/c1c(F)cccc1Cl)Nc1nn[nH]n1 | -1.92% |
| CC1(C)CC(=O)C=C(NC2CC(C)(C)NC(C)(C)C2)C1 | 0.58% |
| O=C(O)c1ccc(Cn2c(=S)[nH]c3cc(Cl)ccc3c2=O)cc1 | -7.23% |
